Reference: PubChem BioAssay (EPA / NIEHS)
Records with an inconclusive call do not appear. More than one record can exist for a structure, and the calls need not agree. The source made the active and inactive calls. The calls were made as follows: active = hit-call score of the fitted dose curve at least 0.9, where 1 is the maximum; inconclusive = response in the unintended direction; inactive = score below 0.9.

Tests used:
[1] = molecular target: bovine Estrogen Receptor (ER), ESR1 (gene 407238) (UniProt P49884); assay: NVS_NR_bER: NovaScreen (NVS) Nuclear Receptor Binding Assay for bovine Estrogen Receptor (ER) (AID 2283345);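 also: actives lower the bound radioligand count which means they displace the ER ligand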
Method in brief: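 Displacement of a radioligand from estrogen receptor in bovine uterine membrane preparations; scintillation signal taken at 18 hours, DMSO as baseline. Single-concentration duplicates (25 uM) preceded concentration-response follow-up of actives.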

[2] = molecular target: chimpanzee Androgen Receptor (AR), AR (gene 747460) (UniProt O97775); assay: NVS_NR_cAR: NovaScreen (NVS) Nuclear Receptor Binding Assay for chimpanzee Androgen Receptor (AR) (AID 2283346);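 also: radioligand displacement from AR measured by scintillation counting in a cell-free assay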
Method in brief: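 Cell-free radioligand displacement using receptor protein extracted from Sf9/Sf21 cells; bound radioligand measured by scintillation counting 72 hours after chemical dosing. Loss of signal versus DMSO baseline indicates binding; primary screen single-concentration in duplicate at 25 uM, actives followed in concentration series.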

[3] = molecular target: Estrogen receptor (Homo sapiens) (UniProt P03372); assay: OT_ER_ERaERa_1440: Odyssey Thera (OT) 24-hour HEK293T Protein-Complementation Assay for Estrogen Receptor-alpha/-alpha Homodimer (AID 2283349);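 also: hits raise fluorescence above DMSO for agonists and antagonists alike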
Method in brief: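 Readout is the rise in mean fluorescence from reporter fragment complementation when ERα LBD (aa 310-547) units dimerize in HEK293T cells. Measured 24 h after dosing and analysed as increase over DMSO control.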

[4] = molecular target: T1, Estrogen receptor (Homo sapiens) + Estrogen receptor beta (Homo sapiens) (UniProt P03372+Q92731); assay: OT_ER_ERaERb_0480: Odyssey Thera (OT) 8-hour HEK293T Protein-Complementation Assay for Estrogen Receptor-alpha/-beta Heterodimer (AID 2283352)
Method in brief: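 Human HEK293T cells were treated for 8 hours and receptor heterodimerisation was detected through reconstitution of a fluorescent reporter split between ER-alpha and ER-beta ligand-binding domains. Activity was analysed as gain of signal against DMSO.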

[5] = molecular target: Androgen Receptor/SRC-1 Co-activator, AR (gene 367) (UniProt P10275); assay: OT_AR_ARSRC1_0960: Odyssey Thera (OT) 16-hour HEK293T Protein-Complementation Assay for Androgen Receptor/SRC-1 Co-activator (AID 2283353);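 also: actives raise the signal above DMSO so potency reflects increased AR and SRC-1 complex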
Method in brief: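 HEK293T cells stably expressing AR and SRC-1 fused to split Venus YFP fragments via (Gly4Ser)2 linkers were dosed for 16 h. Nuclear/cytoplasmic fluorescence ratio at 488 nm, ≥400 cells per image, fitted for gain of signal versus DMSO.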

[6] = molecular target: T1, Estrogen receptor (Homo sapiens) + Estrogen receptor beta (Homo sapiens); assay: OT_ER_ERaERb_1440: Odyssey Thera (OT) 24-hour HEK293T Protein-Complementation Assay for Estrogen Receptor-alpha/-beta Homodimer (AID 2283356);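 also: heteromer of ER alpha and ER beta binding domains; hits raise reporter fluorescence and both agonists and antagonists give an increase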
Method in brief: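 24 h exposure; HEK293T PCA cells with ERα/ERβ LBD fragments; signal rise in nuclear or whole-cell fluorescence over vehicle.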

[7] = molecular target: Estrogen receptor beta (Homo sapiens) (UniProt Q92731); assay: OT_ER_ERbERb_0480: Odyssey Thera (OT) 8-hour HEK293T Protein-Complementation Assay for Estrogen Receptor-beta/-beta Homodimer (AID 2283357);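 also: active means signal gain over DMSO baseline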
Method in brief: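 Readout: increase in mean fluorescence intensity (nucleus for agonists; nucleus plus cytoplasm for antagonists) relative to DMSO, from a reporter-fragment complementation of human ER-beta LBD homodimer in HEK293T cells dosed 8 hours.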

PGR (gene 5241) = PGR (gene 5241) (UniProt P06401); assay: NVS_NR_hPR: NovaScreen (NVS) Nuclear Receptor Binding Assay for human Progestron Receptor (PR) (AID 2283360)
Method in brief: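 T47D-derived receptor preparation, cell-free, with tritiated or iodinated radioligand displacement measured by scintillation 18 h post-dosing. Single 25 uM duplicate screen, then concentration series; signal loss relative to DMSO.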

[8] = molecular target: Glucocorticoid receptor (Homo sapiens) (UniProt P04150); assay: NVS_NR_hGR: NovaScreen (NVS) Nuclear Receptor Binding Assay for human Glucocorticoid Receptor (GR) (AID 2283363);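 as to AC50: activity is loss of specific radioligand binding signal relative to DMSO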
Method in brief: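 Cell-free radioligand binding with extracted receptor protein, read by filter-based scintillation counting 16 hours after dosing. Loss of specific signal versus DMSO baseline was scored. Primary screen ran in duplicate at 25 uM; actives were followed up in concentration series.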

[9] = molecular target: human Adenosine Transporter (Adot), SLC29A1 (gene 2030) (UniProt Q99808); assay: NVS_TR_hAdoT: NovaScreen (NVS) Transporter Assay for human Adenosine Transporter (Adot) (AID 2283368)
Method in brief: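 U937-derived membranes, cell-free radioligand binding, filter scintillation 1 h after dosing. 25 uM duplicate screen; hits (e.g. 30% inhibition) run in concentration-response up to 50 uM; loss of signal versus DMSO.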

[10] = molecular target: Bile acid receptor (Homo sapiens) (UniProt Q96RI1); assay: NVS_NR_hFXR_Antagonist: NovaScreen (NVS) Nuclear Receptor Binding Assay for human Farnesoid X Receptor Antagonism (FXR) (AID 2283350)
Method in brief: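 Cell-free TR-FRET ligand-binding read-out on human FXR (NR1H4) in antagonist mode, measured 1 h after dosing. Primary screen in duplicate at 25 uM, actives retested in concentration series; signal loss scored versus DMSO.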

[11] = molecular target: Retinoic acid receptor alpha (Homo sapiens) (UniProt P10276); assay: NVS_NR_hRAR_Antagonist: NovaScreen (NVS) Nuclear Receptor Binding Assay for human Retinoic Acid Alpha Receptor Antagonism (RAR) (AID 2283358)
Method in brief: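 Cell-free TR-FRET binding assay on extracted receptor protein, run in antagonist mode; signal read 2 hours after chemical dosing. Loss of signal was fitted relative to DMSO baseline. Screened at 25 uM in duplicate, actives followed up in concentration series.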

[12] = molecular target: human Constitutive Androstane Receptor (CAR), NR1I3 (gene 9970) (UniProt Q14994); assay: NVS_NR_hCAR_Antagonist: NovaScreen (NVS) Nuclear Receptor Binding Assay for human Constitutive Androstane Receptor Antagonism (CAR) (AID 2283344)
Method in brief: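 Cell-free TR-FRET binding read 1 h after dosing, antagonist mode; loss of signal versus DMSO baseline. Primary screen in duplicate at a single 25 uM; actives retested in concentration series.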

[13] = molecular target: human Peroxisome Proliferator-activated Receptor alpha (PPARa), PPARA (gene 5465) (UniProt Q07869); assay: NVS_NR_hPPARa: NovaScreen (NVS) Nuclear Receptor Binding Assay for human Peroxisome Proliferator-activated Receptor alpha (PPARa) (AID 2283359);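 also: activity means loss of TR-FRET signal versus DMSO baseline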
Method in brief: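 Cell-free binding assay with extracted human protein, read by TR-FRET 1 h after chemical dosing. Loss of signal relative to DMSO baseline indicates binding. Primary screen used duplicate single concentration (25 uM); actives followed up in concentration series.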

[14] = molecular target: Nuclear receptor subfamily 1 group I member 2 (Homo sapiens) (UniProt O75469); assay: NVS_NR_hPXR: NovaScreen (NVS) Nuclear Receptor Binding Assay for human Pregnane X Receptor (PXR) (AID 2283365);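 also: a drop in FRET signal versus DMSO baseline means the compound binds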
Method in brief: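 Read-out: TR-FRET, human PXR, 2 h post-dosing, cell-free. Loss of signal vs DMSO taken as binding activity; 25 uM primary, concentration series secondary.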

[15] = molecular target: rat Androgen Receptor (AR), Ar (gene 24208) (UniProt P15207); assay: NVS_NR_rAR: NovaScreen (NVS) Nuclear Receptor Binding Assay for rat Androgen Receptor (AR) (AID 2283366)
Method in brief: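 Cell-free radioligand binding on extracts of prostate from testosterone-pretreated rats, read by filter-based scintillation counting 18 h after dosing. Loss of bound signal fitted positively versus DMSO; primary screen in duplicate at 25 uM, actives followed up in concentration series.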

[16] = molecular target: rat Mineralocorticoid Receptor (MR), Nr3c2 (gene 25672) (UniProt P22199); assay: NVS_NR_rMR: NovaScreen (NVS) Nuclear Receptor Binding Assay for rat Mineralocorticoid Receptor (MR) (AID 2283355)
Method in brief: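 Cell-free radioligand binding to MR in adrenalectomized rat brain supernatant, scintillation counted 24 h after dosing. Loss of signal versus DMSO baseline marks displacement. Primary screen in duplicate at 25 uM; actives retested as concentration series.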

[17] = molecular target: Retinoic acid receptor alpha (Homo sapiens) (UniProt P10276); assay: NVS_NR_hRARa_Agonist: NovaScreen (NVS) Nuclear Receptor Binding Assay for human Retinoic Acid Alpha Receptor Agonism (RAR) (AID 2283361)
Method in brief: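 Cell-free TR-FRET binding read-out with extracted human RARα protein, read 2 h after compound addition. Gain of signal scored against DMSO baseline. Primary screen at a single 25 uM in duplicate; actives then retested in concentration series.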

Measured: AC50

Sequence of Estrogen receptor beta (Homo sapiens) (Q92731 whole entry, looked up, the tested form may be a part): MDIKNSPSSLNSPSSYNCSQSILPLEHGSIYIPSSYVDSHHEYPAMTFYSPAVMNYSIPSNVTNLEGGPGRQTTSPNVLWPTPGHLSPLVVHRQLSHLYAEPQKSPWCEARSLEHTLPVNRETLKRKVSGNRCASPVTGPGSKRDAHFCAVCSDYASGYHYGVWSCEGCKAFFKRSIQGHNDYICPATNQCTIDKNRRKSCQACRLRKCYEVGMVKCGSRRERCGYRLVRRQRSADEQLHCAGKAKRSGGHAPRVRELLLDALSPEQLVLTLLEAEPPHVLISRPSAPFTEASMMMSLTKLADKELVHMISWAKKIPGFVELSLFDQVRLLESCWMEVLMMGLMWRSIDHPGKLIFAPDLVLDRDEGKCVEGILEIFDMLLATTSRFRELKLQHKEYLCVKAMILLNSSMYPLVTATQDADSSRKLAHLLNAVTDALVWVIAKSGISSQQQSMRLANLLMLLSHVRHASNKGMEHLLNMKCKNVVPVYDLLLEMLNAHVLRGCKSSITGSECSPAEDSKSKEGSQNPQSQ
Sequence of human Adenosine Transporter (Adot), SLC29A1 (gene 2030) (Q99808 whole entry, looked up): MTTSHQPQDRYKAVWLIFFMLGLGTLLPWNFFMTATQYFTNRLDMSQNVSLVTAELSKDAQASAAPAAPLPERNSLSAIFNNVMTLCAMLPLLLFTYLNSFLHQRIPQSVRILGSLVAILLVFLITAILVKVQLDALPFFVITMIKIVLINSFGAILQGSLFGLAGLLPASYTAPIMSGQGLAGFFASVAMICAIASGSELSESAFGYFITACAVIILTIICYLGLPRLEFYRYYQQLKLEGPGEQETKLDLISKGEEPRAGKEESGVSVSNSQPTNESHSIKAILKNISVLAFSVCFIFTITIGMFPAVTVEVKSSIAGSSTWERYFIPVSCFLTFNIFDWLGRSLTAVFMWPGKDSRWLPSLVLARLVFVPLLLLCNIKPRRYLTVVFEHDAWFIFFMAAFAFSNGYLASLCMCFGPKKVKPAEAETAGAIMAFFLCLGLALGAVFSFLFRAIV
Sequence of Androgen Receptor/SRC-1 Co-activator, AR (gene 367) (P10275 whole entry, looked up, the tested form may be a part): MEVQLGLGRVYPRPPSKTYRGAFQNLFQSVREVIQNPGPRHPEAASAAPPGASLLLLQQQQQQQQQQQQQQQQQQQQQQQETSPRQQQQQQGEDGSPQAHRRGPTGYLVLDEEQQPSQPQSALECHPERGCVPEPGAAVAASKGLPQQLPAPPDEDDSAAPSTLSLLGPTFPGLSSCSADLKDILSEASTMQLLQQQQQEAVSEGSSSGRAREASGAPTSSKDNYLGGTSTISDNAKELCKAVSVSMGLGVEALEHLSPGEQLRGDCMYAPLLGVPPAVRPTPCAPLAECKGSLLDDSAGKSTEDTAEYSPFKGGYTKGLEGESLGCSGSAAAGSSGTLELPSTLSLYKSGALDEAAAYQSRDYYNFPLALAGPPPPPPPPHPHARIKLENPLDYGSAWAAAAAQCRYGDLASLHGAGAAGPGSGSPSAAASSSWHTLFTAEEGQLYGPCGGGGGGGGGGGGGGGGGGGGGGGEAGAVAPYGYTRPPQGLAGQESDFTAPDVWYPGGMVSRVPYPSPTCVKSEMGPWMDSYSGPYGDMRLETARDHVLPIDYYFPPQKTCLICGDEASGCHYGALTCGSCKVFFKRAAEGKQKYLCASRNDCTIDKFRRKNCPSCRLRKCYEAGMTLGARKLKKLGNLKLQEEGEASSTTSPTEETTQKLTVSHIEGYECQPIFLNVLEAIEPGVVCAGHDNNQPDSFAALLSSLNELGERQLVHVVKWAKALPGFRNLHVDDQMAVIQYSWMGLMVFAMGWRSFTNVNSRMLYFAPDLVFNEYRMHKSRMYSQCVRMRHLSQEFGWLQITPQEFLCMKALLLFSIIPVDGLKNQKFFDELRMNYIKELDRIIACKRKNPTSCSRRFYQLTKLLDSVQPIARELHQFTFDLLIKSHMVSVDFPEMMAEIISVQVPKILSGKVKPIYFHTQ
Sequence of chimpanzee Androgen Receptor (AR), AR (gene 747460) (O97775 whole entry, looked up): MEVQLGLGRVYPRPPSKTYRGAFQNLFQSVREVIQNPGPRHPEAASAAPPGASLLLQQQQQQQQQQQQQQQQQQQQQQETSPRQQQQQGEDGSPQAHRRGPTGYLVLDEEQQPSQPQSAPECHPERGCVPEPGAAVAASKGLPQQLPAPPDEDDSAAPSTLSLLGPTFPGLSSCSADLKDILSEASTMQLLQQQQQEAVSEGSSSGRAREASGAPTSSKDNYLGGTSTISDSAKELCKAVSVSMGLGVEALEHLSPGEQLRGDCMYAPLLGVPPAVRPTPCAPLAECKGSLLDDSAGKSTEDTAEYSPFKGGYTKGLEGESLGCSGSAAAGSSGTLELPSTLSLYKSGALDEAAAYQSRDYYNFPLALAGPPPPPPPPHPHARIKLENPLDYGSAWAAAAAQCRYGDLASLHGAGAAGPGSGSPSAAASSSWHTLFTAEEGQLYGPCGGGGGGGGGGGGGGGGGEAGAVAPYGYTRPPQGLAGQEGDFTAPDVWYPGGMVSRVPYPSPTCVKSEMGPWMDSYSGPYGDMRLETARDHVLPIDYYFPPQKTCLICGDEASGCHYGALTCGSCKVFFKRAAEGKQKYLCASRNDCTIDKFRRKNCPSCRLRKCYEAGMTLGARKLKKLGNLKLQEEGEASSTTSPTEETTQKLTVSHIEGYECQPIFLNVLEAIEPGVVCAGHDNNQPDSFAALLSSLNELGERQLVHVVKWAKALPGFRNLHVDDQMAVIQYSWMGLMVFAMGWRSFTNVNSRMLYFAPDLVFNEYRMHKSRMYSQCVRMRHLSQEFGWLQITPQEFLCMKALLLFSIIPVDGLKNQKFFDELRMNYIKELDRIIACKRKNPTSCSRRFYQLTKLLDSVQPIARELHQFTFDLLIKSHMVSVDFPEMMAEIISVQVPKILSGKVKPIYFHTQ
Sequence of Bile acid receptor (Homo sapiens) (Q96RI1 whole entry, looked up): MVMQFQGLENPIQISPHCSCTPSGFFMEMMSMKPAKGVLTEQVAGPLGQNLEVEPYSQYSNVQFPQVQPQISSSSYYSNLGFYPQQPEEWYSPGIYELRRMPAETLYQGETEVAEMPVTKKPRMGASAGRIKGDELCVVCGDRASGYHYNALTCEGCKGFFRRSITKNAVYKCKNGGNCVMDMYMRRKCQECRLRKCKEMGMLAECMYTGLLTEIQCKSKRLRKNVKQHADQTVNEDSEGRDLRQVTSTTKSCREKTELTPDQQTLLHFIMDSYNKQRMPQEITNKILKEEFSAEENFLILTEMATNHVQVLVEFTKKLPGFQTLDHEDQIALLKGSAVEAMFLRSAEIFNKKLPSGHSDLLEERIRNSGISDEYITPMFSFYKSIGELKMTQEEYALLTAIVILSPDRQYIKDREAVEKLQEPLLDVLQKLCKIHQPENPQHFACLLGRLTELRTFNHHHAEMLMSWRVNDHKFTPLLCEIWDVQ
Sequence of Glucocorticoid receptor (Homo sapiens) (P04150 whole entry, looked up): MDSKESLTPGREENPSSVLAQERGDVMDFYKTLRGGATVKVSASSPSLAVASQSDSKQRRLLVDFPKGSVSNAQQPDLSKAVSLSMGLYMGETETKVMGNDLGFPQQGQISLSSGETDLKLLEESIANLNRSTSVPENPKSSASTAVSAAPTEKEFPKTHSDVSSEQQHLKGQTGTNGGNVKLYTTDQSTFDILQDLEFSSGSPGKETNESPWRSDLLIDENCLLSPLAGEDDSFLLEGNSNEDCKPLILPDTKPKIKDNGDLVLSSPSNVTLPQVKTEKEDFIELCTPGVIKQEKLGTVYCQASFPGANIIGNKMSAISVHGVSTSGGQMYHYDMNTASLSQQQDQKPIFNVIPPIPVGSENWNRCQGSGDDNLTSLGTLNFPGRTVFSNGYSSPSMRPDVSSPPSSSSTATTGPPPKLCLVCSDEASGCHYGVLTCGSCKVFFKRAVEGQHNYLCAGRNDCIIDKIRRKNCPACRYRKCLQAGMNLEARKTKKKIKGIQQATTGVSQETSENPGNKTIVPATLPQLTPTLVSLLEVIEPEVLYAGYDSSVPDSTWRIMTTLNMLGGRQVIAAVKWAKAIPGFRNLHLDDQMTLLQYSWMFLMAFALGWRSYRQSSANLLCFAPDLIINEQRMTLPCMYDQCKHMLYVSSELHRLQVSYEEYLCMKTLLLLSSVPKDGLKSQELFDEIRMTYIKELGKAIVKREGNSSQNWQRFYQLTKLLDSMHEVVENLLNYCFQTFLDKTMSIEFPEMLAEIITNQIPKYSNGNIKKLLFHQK
Sequence of rat Androgen Receptor (AR), Ar (gene 24208) (P15207 whole entry, looked up): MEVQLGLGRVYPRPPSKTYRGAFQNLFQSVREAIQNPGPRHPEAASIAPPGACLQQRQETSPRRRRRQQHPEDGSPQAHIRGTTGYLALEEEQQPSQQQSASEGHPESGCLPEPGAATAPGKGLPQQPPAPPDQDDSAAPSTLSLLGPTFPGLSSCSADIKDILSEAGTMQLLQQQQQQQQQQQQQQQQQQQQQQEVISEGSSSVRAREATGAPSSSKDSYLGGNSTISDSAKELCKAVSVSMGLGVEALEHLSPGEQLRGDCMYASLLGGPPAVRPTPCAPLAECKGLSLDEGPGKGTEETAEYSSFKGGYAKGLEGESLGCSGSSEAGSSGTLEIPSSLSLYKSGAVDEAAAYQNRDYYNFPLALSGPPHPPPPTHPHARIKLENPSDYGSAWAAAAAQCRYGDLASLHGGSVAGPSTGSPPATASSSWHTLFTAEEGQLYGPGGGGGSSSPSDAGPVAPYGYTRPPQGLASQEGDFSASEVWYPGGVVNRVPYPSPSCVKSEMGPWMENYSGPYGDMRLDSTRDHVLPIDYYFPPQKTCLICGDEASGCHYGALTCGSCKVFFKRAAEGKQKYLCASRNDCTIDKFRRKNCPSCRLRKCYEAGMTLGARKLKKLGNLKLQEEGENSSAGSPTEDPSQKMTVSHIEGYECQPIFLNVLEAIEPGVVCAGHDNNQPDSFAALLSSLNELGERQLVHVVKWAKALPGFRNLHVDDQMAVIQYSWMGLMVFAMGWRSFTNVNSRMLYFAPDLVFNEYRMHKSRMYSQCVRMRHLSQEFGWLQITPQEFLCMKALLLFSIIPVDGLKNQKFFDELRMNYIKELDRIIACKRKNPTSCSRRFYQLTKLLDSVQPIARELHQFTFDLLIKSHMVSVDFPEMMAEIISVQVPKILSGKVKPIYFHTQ

CCN(Cc1cccnc1)C(=O)c1cccc(Cl)c1[C@]1(C)C(=O)N(Cc2ccc(OC)cc2OC)c2ccc(Cl)cc21
active: [2] 18.3 µM | [5] 2.59 µM | PGR (gene 5241) 9.73 µM | [8] 4.93 µM | [9] 1.55 µM
inactive: [1] | [3] | [4] | [6] | [7]

CN1C(=O)N(c2ccccc2Br)Cc2cnc(Nc3ccc4c(c3)OCC(CO)O4)nc21 (configuration not stated)
active: [1] 0.447 µM | [10] 0.0374 µM
inactive: [2] | [3] | [4] | [6] | [7] | [11] | [8]

CC(=O)N1CCN(c2ccc(OC[C@H]3CO[C@](Cn4ccnc4)(c4ccc(Cl)cc4Cl)O3)cc2)CC1
inactive: [12] | [3] | [4] | [7]
active: [10] 20.2 µM

CN(C)c1ccc(C(=C2C=CC(=[N+](C)C)C=C2)c2ccc(N(C)C)cc2)cc1
inactive: [1] | [3] | [6]
active: [2] 17.7 µM | [5] 0.273 µM | [13] 14.7 µM | [8] 1.87 µM | [14] 6.47 µM | [15] 6.51 µM | [9] 7.35 µM

CCCCCCCCOC(=O)c1cc(O)c(O)c(O)c1
active: [1] 36.7 µM | [3] 14.4 µM | [4] 11.9 µM | [6] 13 µM | [7] 12.4 µM | [13] 19 µM | [8] 1.14 µM | [9] 22.2 µM

Cc1cn([C@H]2C[C@H](N=[N+]=[N-])[C@@H](CO)O2)c(=O)[nH]c1=O
inactive: [3]

C[C@]12CC[C@@H]3c4ccc(O)cc4CC[C@H]3[C@@H]1CCC2=O
inactive: [1] | [2] | [16] | [13] | [15]
active: [2] 0.472 µM | PGR (gene 5241) 0.159 µM

CCN(Cc1cccc(S(=O)(=O)O)c1)c1ccc(C(=C2C=CC(=[N+](CC)Cc3cccc(S(=O)(=O)O)c3)C=C2)c2ccccc2S(=O)(=O)[O-])cc1
inactive: [3] | [10] | [4] | [6] | [7]
active: [2] 16.1 µM

O=c1c(-c2ccc(O)cc2)coc2cc(O)cc(O)c12
inactive: [2] | [10] | [5] | [17] | [14] | [15]
